Bioassay records (PubChem)
Lassa entry inh: Lassa virus entry inhibition | Lassa virus pseudotype entry inhibition, cell reporter | Potency, µM (titrated, usually from 37.9 µM), hits mostly inhibitors | hit rate 1.2% among 300,000; calls by dose curve; tested in HEK293 cells; note: nearly all actives have a fitted effect of over 50% in size
MARV entry inh: blocks Marburg virus binding to or entry into cells | Potency, µM (top dose mostly 37.8 µM), most hits filed as inhibitors | Marburg virus pseudotyped entry inhibition, cell reporter | hit rate 1.8% among 300,000; calls by dose curve; tested in HEK293 cells
Shiga toxin inh: Shiga toxin inhibition | Vero cells, Shiga toxin protein synthesis inhibition reporter | inhibition, % at 38.7 µM | hit rate 9.2% among 290,000 | AID 2315; in the data active = inhibition mostly above about 28%, no sharp cut-off; inactive = mostly below about 43%
CHX counter: affects cycloheximide protein synthesis inhibition readout, counter-screen. cell reporter, cycloheximide protein synthesis inhibition counterscreen. max response, %. hit rate 12% among 300,000; in the data active = max response mostly above about 13%, no sharp cut-off; inactive = mostly below about 14%; note: read at 38.3 µM for the half of the compounds with a filed dose
Numbers stand for hits; - = inactive; ? = inconclusive; . = no result shown; + = active, no number. In the library only some 12% were active in any assay of this set; here they are far more common.

SMILES	Lassa entry inh	MARV entry inh	Shiga toxin inh	CHX counter
S=C(NCc1cccs1)Nc1ccc(Br)cc1Cl	.	.	81	44
Cc1ccc(C2c3c(oc4ccc(Cl)cc4c3=O)C(=O)N2CCCN2CCOCC2)o1 (centres undefined)	.	.	-	9.5
COc1cccc2cc(C(=O)NCCc3c(C)[nH]c4ccc(Br)cc34)c(=O)oc12	?	-	.	.
O=S(=O)(Nc1ccc2c(c1)nc1n2CCN(Cc2ccccc2)C1)c1ccc(Cl)cc1	-	-	-	-
CCOC(=O)C1CCCN(C(=O)COc2ccccc2O)C1 (centres undefined)	-	-	-	-
Cc1c(Br)c([N+](=O)[O-])nn1CC(=O)N1CCCc2ccccc21	-	-	-	-
Cc1nc(NCc2ccco2)c2c(C)c(C)sc2n1	-	?	-	-
N#Cc1c(/N=C/N2CCOCC2)sc2c1CCCCC2	-	-	106.7	-
Nc1cccc(C(=O)NCCNC(=O)c2cccc(N)c2)c1	.	.	-	-
O=C1OCCC1Sc1nnc(-c2ccc(Cl)cc2Cl)o1 (centres undefined)	?	5.01µM	-	-
Cn1cc(Br)c(C(=O)NC2CCCCC2)n1	-	?	-	-
O=C1CCN(C(=O)CNC(=O)Cc2ccccc2)CC1	-	?	-	-
COC(=O)c1ccc(CSc2nccn2C)cc1	-	-	65	52
CCOC(=O)c1ccc(NC(=S)Nc2cccc(N)n2)cc1	?	-	81	50
COC(=O)c1ccc(-n2nnnc2SCC(=O)Nc2ccccc2F)cc1	.	.	-	-
Cc1ccccc1Nc1nc(N)nc(COC(=O)CCS(=O)(=O)c2ccccc2)n1	-	?	-	-
O=C(Nc1cccc(S(=O)(=O)Nc2ccccc2F)c1)c1ccc2ccccc2n1	?	?	-	-
O=C(C1=C[C@@H](c2csc3ccccc23)C[C@@H](OCc2ccc(CO)cc2)O1)N1CCN(Cc2ccccc2)CC1	.	.	-	-
COc1ccc(C(=O)C(CN2CCOCC2)c2ccccc2)cc1 (centres undefined)	13µM	?	-	-
C=C(C)COc1ccc2c(C)c(CC(=O)OC)c(=O)oc2c1C	?	-	+	47.1
CC(=O)Oc1cc(OC(C)=O)c2c(=O)c(-c3ccc4c(c3)OCCCO4)c(C)oc2c1	-	?	-	8.3
Cc1cccc(OCCOc2ccccc2C=C(C#N)C#N)c1	-	?	-	19
O=C(O)C1=C[C@@H](C2CCCCC2)C[C@@H](OCCCCO)O1	.	.	-	-
Cc1cc(C)c2nc(N3CCC(C(=O)NCCCN4CCCCC4)CC3)sc2c1	?	?	-	-
COc1cccc(-c2nc(-c3ccccn3)no2)c1OC	-	-	134	37
SMILES	Lassa entry inh	MARV entry inh	Shiga toxin inh	CHX counter
Nc1ccc2nc(CCCCCCc3nc4ccc(N)cc4[nH]3)[nH]c2c1	-	?	-	-
COC(=O)c1cccc(C(=O)Nc2ccc(C)cc2Br)n1	-	-	65	38
Nc1ccc2oc(=O)c(-c3ccccc3)cc2c1	.	.	56	36
O=C(CCNS(=O)(=O)c1ccccc1)N1CCC(Cc2ccccc2)CC1	?	?	-	-
O=C(Nc1ccon1)c1cc2c(s1)CCCCCC2	?	?	64.1	29.8
CC(=C\C(=O)O)/C(=C/c1ccco1)C(=O)O	.	.	-	-
Cc1ccc(NC(=O)CSc2nnc(-c3cccnc3)o2)c(C)c1	-	-	.	.
Cc1ccccc1N1CCN(c2ncnc3scc(-c4cccs4)c23)CC1	-	23µM	-	-
N#C/C(=C\c1ccccc1)C(=O)OCC(=O)N1CCCC1	.	.	-	-
CC(=O)c1ccc(NC(=O)[C@@H]2CCCN2C(=O)OC(C)(C)C)cc1	?	?	87	51
CCOC(=O)c1c(NC(=O)CC)sc2c1CCN(Cc1ccccc1)C2	.	.	-	-
CCC[C@@H]1CCCO[C@@](C(=O)NCCN2CCOCC2)(C(F)(F)F)C1	.	.	-	-
Cc1onc(-c2ccccc2)c1C(=O)Nc1sc2c(c1C#N)CCC2	?	4.6µM	-	-
CS(=O)(=O)c1cccc(C(=O)Nc2cccc(S(=O)(=O)N3CCCC3)c2)c1	-	-	.	.
COc1cc2c(cc1OC)CN(c1ccc(F)cc1[N+](=O)[O-])CC2	-	?	72	30
Nc1ccc(S(=O)(=O)NC2=NCCCCC2)cc1	-	-	-	-
Oc1[nH]c2ccccc2c1N=Nc1ccc(C(F)(F)F)cn1	-	?	-	18
C[C@@]12C(=O)OC(=O)[C@@]1(C)[C@H]1CC[C@@H]2O1	.	3.26µM	.	.
Cc1cccc(NC(=S)NNC(=O)c2ccco2)c1	-	?	+	23
CCc1ccc(/C=C2\SC(=S)N(CCC(=O)NCCCN3CCOCC3)C2=O)cc1	-	?	46.4	44.9
O=c1cc(-c2ccccc2)oc2ccc(O)cc12	.	.	64.1	31.9
COC(=O)CCCc1nc2ccccc2s1	-	-	33	-
CCn1cc(Cl)c(C(=O)Nc2cccc(C(F)(F)F)c2)n1	-	-	58	32
COc1ccc2c3c(c(=O)oc2c1)[C@H]1O[C@](c2ccsc2)(Cc2cc(C#N)ccc21)O3	.	-	.	.
CCCCn1c(N)c(N(CCOC)C(=O)CSCc2cccc(C)c2)c(=O)[nH]c1=O	-	-	.	.
SMILES	Lassa entry inh	MARV entry inh	Shiga toxin inh	CHX counter
Cc1ccc(-c2cc(-c3ccc(C)cc3O)[nH]n2)cc1	.	.	51	41
Cc1ccccc1N(C(=O)c1snc(C(N)=O)c1N)C(C(=O)NC1CCCCC1)c1ccc(O)cc1 (centres undefined)	11µM	?	-	-
COc1cccc(NC(=O)NC2CCCCCCC2)c1	?	-	155	50
COC(=O)c1ccc(COC(=O)CNC(=O)c2ccco2)cc1	-	-	-	-
CCc1ccc2oc(-c3ccc(OC)cc3)cc(=Nc3c(C)n(C)n(-c4ccccc4)c3=O)c2c1	.	.	127	63
COc1cccc(-c2[nH]nc3c2C(c2ccoc2)C(C#N)=C(N)O3)c1 (centres undefined)	-	-	-	-
Clc1cccc(-c2nnc3sc(-c4ccc5c(c4)OCO5)nn23)c1	.	-	-	-
CN1CCN(c2nc(-c3ccc(Br)cc3)nnc2-c2ccccc2)CC1	-	-	-	22
Cc1nn(-c2ccccc2)c(N2CCCC2)c1/C=C1\N=C(c2ccc(F)cc2)OC1=O	-	-	-	-
Cc1cccc(OCC(=O)Nc2ncn[nH]2)c1C	.	.	-	11.3
NC(=S)c1cc2cc(Cl)ccc2oc1=O	-	-	-	-
CC1CCN(C(=O)CCNS(=O)(=O)c2ccccc2)CC1	-	?	56	22
CCS(=O)(=O)C1=NN2C(=N)/C(=C\c3ccc(OCCOc4cccc(OC)c4)c(OC)c3)C(=O)N=C2S1	.	.	-	-
CC(C)NC(=S)NNc1nc2ccccc2s1	-	-	-	-
OC12C3C4CC5C6C4C1C6C(C53)N2CCc1cccc(F)c1 (centres undefined)	.	.	-	-
COCC(C)NC(=O)c1cc(-c2cccc(OC)c2)on1 (centres undefined)	-	-	81.3	28.3
CCOc1ccc(C2C(C(C)=O)=C(O)C(=O)N2CCc2c[nH]c3ccccc23)cc1 (centres undefined)	.	.	-	-
COc1ccc(/C(N)=N/OC(=O)c2c(-c3ccccc3Cl)noc2C)cc1OC	?	?	-	-
Cc1c(Cl)cccc1NC(=O)c1cccc(OC(F)F)c1	-	-	93.9	36.5
COc1ccc(NC(=O)c2cc3ccccc3oc2=O)c(OC)c1	.	.	133	51
O=C(NCc1cccnc1)Nc1ccccc1	.	.	-	-
O=C(Nc1ccc(OC(F)(F)F)cc1)c1cnccn1	-	?	101.2	55.0
Cc1c(Cl)cccc1NC(=S)C(=C([O-])c1ccc(Cl)s1)[n+]1ccccc1	-	?	.	.
